Results as given in PubChem BioAssay AID686979 (National Center for Advancing Translational Sciences (NCATS), 2013).
The campaign covered roughly 420,000 compounds. About 50,000 (12%) were called active. Inconclusive results (about 26%) are left out. The sample as a whole holds a higher share of actives than the screen did. Unmarked numbers belong to inactive results. Calls come from the whole dose curve; as a rule, active = well fitted inhibition curve with a large enough effect; inconclusive = small, poorly fitted or top-dose-only effect; inactive = flat fitted curve, though single readings scatter.

assay: qHTS for Inhibitors of human tyrosyl-DNA phosphodiesterase 1 (TDP1): qHTS in cells in presence of CPT; conditions: chicken DT40 Tdp1-/-;hTDP1 cells + 20 nM CPT, ATP luminescence, 48 h; series mostly up to 46.2 µM; activity change, negative = growth inhibition: at the top concentration; note: nearly all actives have a fitted effect of over 55% in size
Method in brief: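 Chicken DT40 Tdp1-/- cells complemented with human TDP1, 400 cells/well, exposed to compounds plus 20 nM camptothecin for at least 48 h at 37 C; viability read as ATP content by CellTiter-Glo luminescence.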
% is set by controls: 0 for no effect and ±100 for the full control effect; potency is the fitted concentration of half-maximal effect.

First: COc1ccc(C(=O)COC(=O)CNC(=O)c2cccs2)cc1Br
Second: Cc1ccccc1NC(=O)Cc1nc(COC(=O)CNC(=O)c2ccc(Cl)cc2Cl)cs1
The “activity change, negative = growth inhibition” value of the first is higher: 6.66% for the first, -6.01% for the second.

Going from `Cc1ccc(S(=O)(=O)N2CCN(c3ccccc3)CC2)cc1C` to `Cn1cc(S(=O)(=O)N2CCN(c3ccc(F)cc3)CC2)c(=O)n(C)c1=O`, the “activity change, negative = growth inhibition” value falls from 4.16% to 1.72%.

Going from `COC(=O)/C(=C\Nc1ccccc1)NC(=O)c1ccc(Cl)cc1Cl` to `COc1cc(OC)c(NC(=O)C2CCCN2C(=O)OCc2ccccc2)cc1Cl` (stereo unspecified), the “activity change, negative = growth inhibition” value rises from -12.4% to -5.29%.

Going from `COC(=O)Cc1nc2c(N)nc(N)nc2[nH]c1=O` to `Cc1ccc2nc(COc3cccc(NC(=O)c4cccc(Cl)c4)c3)cc(=O)n2c1`, the “activity change, negative = growth inhibition” value rises from 1.28% to 5.1%.

Going from `COc1cc2c(cc1OC)CN(CC(=O)Nc1ccc(F)cc1)CC2` to `COc1ccc(C(=O)Nc2ccc(C(=O)NCC3CCCO3)cc2)c(OC)c1OC` (stereo unspecified), the “activity change, negative = growth inhibition” value rises from 0.106% to 0.208%.

Compared with `COc1ccc2c(c1)CCC/C2=N\OC(=O)c1ccccc1F`, `COc1cc(CN2CCC(C(N)=O)CC2)ccc1OCc1ccccc1` is lower in “activity change, negative = growth inhibition” value: 0.0235% for the first, -6.41% for the second.

Compared with `NC(=O)C1(Nc2ccccc2Cl)CCCC1`, `CS(=O)(=O)N1CCCC(C(=O)Nc2ccccc2C(F)(F)F)C1` (stereo unspecified) is lower in “activity change, negative = growth inhibition” value: 1.03% for the first, 0.592% for the second.

Going from `NC(=O)c1ccc(-c2csnn2)cc1` to `CCc1ccc(C(=O)OCC(=O)NCC(F)(F)F)cc1`, the “activity change, negative = growth inhibition” value rises from -2.39% to 0.645%.

Compared with `CCOc1ccc(CCNC(=O)COC(=O)CCS(=O)(=O)c2ccc(C)cc2)cc1OCC`, `CCOc1ccc(NS(=O)(=O)c2ccc(OCC(=O)NCCCOC)cc2)cc1` is higher in “activity change, negative = growth inhibition” value: -9.18% for the first, -7.83% for the second.

First: Cc1nc2ccccc2nc1CC(O)(c1ccccc1)c1ccccc1
Second: CCn1c(SCC(=O)N/N=C/c2ccccc2OCC(=O)O)nnc1-c1ccc(C(C)(C)C)cc1
The “activity change, negative = growth inhibition” value of the first is lower: -15.5% for the first, 9.93% for the second.

Compared with `CN(C)NC(=O)c1csnc1-c1c(Cl)cccc1Cl`, `O=C(NCc1cccnc1)c1cc(S(=O)(=O)N2CCOCC2)c(Cl)cc1Cl` is lower in “activity change, negative = growth inhibition” value: 6.02% for the first, 4.04% for the second.

Compared with `COc1ccc(S(=O)(=O)N2CCN(C(=O)NC3CCCCC3)CC2)cc1`, `COc1cccc(CNC(C)C(=O)Nc2ccc(S(=O)(=O)N3CCCC3)cc2)c1` (stereo unspecified) is lower in “activity change, negative = growth inhibition” value: 2.96% for the first, -18.1% for the second.

First: O=C(NC(=S)NC1CCSC1=O)c1ccccc1F (stereo unspecified)
Second: Cc1cccn2c(=O)c3cc(C(=O)NC4CCCCC4)sc3nc12
The “activity change, negative = growth inhibition” value of the first is higher: 5.66% for the first, -26.2% for the second.

First: CS(=O)(=O)NC(=O)CCC/C=C\C[C@H]1C(=O)C[C@@H](O)[C@@H]1/C=C/[C@H](O)COc1ccccc1
Second: CCCCn1c(=N)c(S(=O)(=O)c2ccccc2)cc2c(=O)n3cccc(C)c3nc21
The “activity change, negative = growth inhibition” value of the first is lower: -5.58% for the first, 0.133% for the second.

First: COc1cc(OC)cc(-c2sc3ccc(OC)cc3c2-c2ccc3cc[nH]c3c2)c1
Second: COc1ccc2c(c1)C(c1cccs1)=NNC(c1cccnc1)=N2
The “activity change, negative = growth inhibition” value of the first is higher: 2.8% for the first, -2.75% for the second.

First: c1ccc(-c2ccc(OCCN3CCOCC3)cc2)cc1
Second: Cc1cccc(C)c1OCCN1CCOCC1
The “activity change, negative = growth inhibition” value of the first is lower: -8.28% for the first, 0.496% for the second.

Compared with `COc1cccc(OCCCN2CCCCCC2)c1`, `COc1ccc(CCNC(=O)Cn2c(=O)n(CC3CCCO3)c(=O)c3ccccc32)cc1OC` (stereo unspecified) is lower in “activity change, negative = growth inhibition” value: 7.79% for the first, -1.14% for the second.

First: COc1ccc(S(=O)(=O)N(C)C[C@@H]2Oc3ccc(NS(=O)(=O)c4cn(C)cn4)cc3C(=O)N([C@@H](C)CO)C[C@@H]2C)cc1
Second: CCCCNC(=O)c1c[nH]c2ccc(S(=O)(=O)Nc3ccc(OCC)cc3)cc2c1=O
The “activity change, negative = growth inhibition” value of the first is higher: -5.54% for the first, -22.1% for the second.

Going from `CCOC(=O)c1cc2c(=O)n3ccccc3nc2n(CC2CCCO2)c1=NC(=O)c1ccccc1Br` (stereo unspecified) to `Cc1cccn2c(=O)c3cc(C#N)c(=NC(=O)c4cccnc4)n(CC4CCCO4)c3nc12` (stereo unspecified), the “activity change, negative = growth inhibition” value falls from 4.33% to -2.32%.

Going from `Cc1ccc2nc3c(cc(C(=O)NC4CCCCC4)c(=N)n3C(C)C)c(=O)n2c1` to `COC(=O)C1=C(C)NC(=S)NC1c1ccc(OCC(=O)N2CC(C)OC(C)C2)c(OC)c1` (stereo unspecified), the “activity change, negative = growth inhibition” value falls from 6.44% to -17.4%.

With `CCOc1ccc(N2C(=O)CSC2=NC#N)cc1` the “activity change, negative = growth inhibition” value was 0.495%.

In the case of `COc1cc2c(cc1OC)C(COc1ccc(F)cc1)N(C(=O)c1ccccc1F)CC2` (stereo unspecified), the Potency is reported as 18.4 µM (active).
For `COc1ccc(S(=O)(=O)N2CCN(C(C)C(=O)Nc3ccc(C(C)C)cc3)CC2)cc1` (stereo unspecified), the Potency was 29.1 µM (active).
In the case of `COc1cc(CNC2CCCC2)c(Br)cc1OCc1ccccc1`, the Potency is reported as 20.6 µM (active).
For `COc1cccc(-c2sc3ccc(OC)cc3c2-c2ccc(OCCN3CCCCC3)cc2)c1`, the Potency was 18.4 µM (active).
For `COc1ccc(-c2sc3ccccc3c2-c2ccc(OCCN3CCOCC3)cc2)cc1`, the Potency was 14.6 µM (active).
In the case of `CCOc1ccc(NS(=O)(=O)c2ccc(C)c(C(N)=O)c2)cc1`, the Potency is reported as 20.6 µM (active).
For `Cc1ccc2nc3c(cc(C(=O)NCCc4ccccc4)c(=N)n3CC3CCCO3)c(=O)n2c1` (stereo unspecified), the Potency was 20.6 µM (active).
For `Cc1cccn2c(=O)c3cc(C(=O)NCCN4CCOCC4)c(=N)n(Cc4cccnc4)c3nc12`, the Potency was 13 µM (active).
With `COc1ccc(CCn2c(=N)c(C(=O)NCC3CCCO3)cc3c(=O)n4cccc(C)c4nc32)cc1OC` (stereo unspecified) the Potency was 5.17 µM (active).
With `COCCCn1c(C(=O)NC2CCCCC2)cc2c(=O)n3cccc(C)c3nc21` the Potency was 18.4 µM (active).
